The list is not random: actives were taken first. Their share in the collection is about 12%.
Sfp PPTase inh: blocks B. subtilis Sfp PPTase activity. Q9F4F7. Biochemical Sfp PPTase activity, qHTS. Potency, µM, hits mostly inhibitors. actives 3.5% (n = 310,000). AID 1490;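 note: the enzyme is Sfp with the accession as filed and its product quenches rhodamine fluorescence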
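Sfp 15 nM + cpd, 15 min RT; start w/ rhodamine-CoA 5 uM, BHQ-2-YbbR 12.5 uM (final); 50 mM Hepes pH 7.6, 10 mM MgCl2, 0.01% NP-40, 0.01% BSA; read 525/598 nm at 0 and 30 min.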
G9a inh: blocks human histone lysine methyltransferase G9a. G9a H3K9 monomethylation, AlphaScreen, 2 h. Potency, µM (series often up to 102 µM), actives largely listed as inhibitors. actives 8.8% (n = 350,000). AID 504332; note: nearly all actives have a fitted effect of over 75% in size
Target sequence (Q96KQ7 913-1193 limits assumed): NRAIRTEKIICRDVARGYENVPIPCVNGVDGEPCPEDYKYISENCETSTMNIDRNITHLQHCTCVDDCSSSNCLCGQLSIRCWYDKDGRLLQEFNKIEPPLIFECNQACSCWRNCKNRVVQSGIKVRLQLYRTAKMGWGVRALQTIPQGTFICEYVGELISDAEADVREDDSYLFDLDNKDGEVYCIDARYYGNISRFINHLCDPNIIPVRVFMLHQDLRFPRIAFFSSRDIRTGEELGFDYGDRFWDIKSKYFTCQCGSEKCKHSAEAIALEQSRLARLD
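Using a bead-based AlphaScreen, monomethylated H3K9 product from 2 h room-temperature reactions (G9a 20 nM, peptide 500 nM, SAM 20 uM) was detected with 0.5 ug/mL rabbit anti-H3K9me1 antibody.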
BAZ2B inh: blocks human BAZ2B | Q9UIF8 | AlphaScreen BAZ2B-H3K14Ac peptide displacement | Potency, µM (titrated, usually from 114 µM), hits mostly inhibitors | actives 4.4% (n = 360,000) | AID 504333; note: nearly all actives have a fitted effect of over 60% in size
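BAZ2B 50 nM plus b-H3(5-23)K14Ac 50 nM, PBS pH 7.4/0.01% Tween-20, 30 min RT; compound added (max 110 uM), 30 min RT; streptavidin donor/Ni-chelate acceptor beads 10 ug/mL final, 20 min dark; AlphaScreen read.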
HP1b binding inh: inhibitors of HP1-beta chromodomain binding to methylated histone tails; Potency, µM (top dose mostly 114 µM), most hits filed as inhibitors; actives 0.56% (n = 390,000); AlphaScreen HP1-beta / biotin-H3K9me3 peptide binding; note: nearly all actives have a fitted effect of over 70% in size
Target sequence (P83916 whole entry, looked up): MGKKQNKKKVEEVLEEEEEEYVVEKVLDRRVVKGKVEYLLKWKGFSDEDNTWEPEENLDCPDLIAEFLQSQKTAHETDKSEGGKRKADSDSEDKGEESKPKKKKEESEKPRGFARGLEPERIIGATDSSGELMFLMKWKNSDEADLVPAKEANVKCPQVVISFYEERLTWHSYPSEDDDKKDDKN
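HP1-beta protein (50 nM final) preincubated 30 min at room temperature with biotinylated H3(1-18)K9me3 peptide (50 nM) in PBS pH 7.4, 0.01% Tween-20, then compound added for 30 min. AlphaScreen streptavidin donor/nickel chelate acceptor beads (10 ug/mL final), 30 min dark, luminescence read.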
L3MBTL1 block: L3MBTL1 (human) inhibition. actives 0.66% (n = 230,000). Potency, µM (doses to about 57.1 µM), most hits filed as inhibitors. AlphaScreen L3MBTL1–H3K9me1 peptide binding; note: nearly all actives have a fitted effect of over 60% in size
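AlphaScreen assay: L3MBTL1 (50 nM final) was preincubated 30 min at room temperature with biotinylated H3(1-15)K9me1 peptide (75 nM final), then 30 min with library compounds; streptavidin donor and nickel chelate acceptor beads (10 ug/mL final) added, 30 min dark.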
JMJD2A Tudor: inhibitors of human JMJD2A Tudor domain; AlphaScreen JMJD2A-Tudor / H3K4me3 peptide binding; AID 504339; Potency, µM (highest dose often 114 µM), actives largely listed as inhibitors; O75164; actives 4.4% (n = 390,000); note: nearly all actives have a fitted effect of over 50% in size
Of the large screens only hits and unclear results are named; the others gave an inactive call; ! = not confirmed by another sample. Calls come from the whole dose curve; as a rule, active = well fitted curve in the direction sought with a large enough effect; inconclusive = small, poorly fitted or top-dose-only effect, or another doubt; inactive = no such curve, though single readings can be large; an effect the other way counts as inactive or inconclusive.

CC(C)c1ccc2occ(-c3nn[nH]n3)c(=O)c2c1	G9a inh inconclusive, BAZ2B inh 56µM, JMJD2A Tudor 18µM
CCOc1ccc(NC(=O)CN2C(=O)CC(C)Sc3ccccc32)cc1 (stereo not drawn)	none (no result: Sfp PPTase inh, L3MBTL1 block)
O=C(CSc1nnc(-c2ccccc2)n1CC1CCCO1)N1CCCC1 (stereo not drawn)	none
COc1ccc(N2CCN(C(c3ccc(F)cc3)c3sc4nc(-c5ccco5)nn4c3O)CC2)cc1 (stereo not drawn)	G9a inh inconclusive, BAZ2B inh 39.8µM, HP1b binding inh inconclusive, JMJD2A Tudor inconclusive (no result: Sfp PPTase inh, L3MBTL1 block)
CSc1nsc(SCC(=O)Nc2ccc(Cl)c(C(=O)O)c2)n1	G9a inh 50µM (no result: L3MBTL1 block)
C/C(=N\Nc1ccc(S(=O)(=O)Nc2ccccc2)cc1[N+](=O)[O-])c1ccc(N2CCOCC2)cc1	G9a inh inconclusive, BAZ2B inh inconclusive, HP1b binding inh inconclusive, JMJD2A Tudor inconclusive
Brc1ccccc1C1=Nn2c(nnc2-c2ccccc2)SC1	Sfp PPTase inh 79µM, G9a inh 32µM
N#C/C(=C\N1CCOCC1)c1ccccc1	none (no result: L3MBTL1 block)
COc1ccccc1NC(=S)Nc1cccc2cnccc12	Sfp PPTase inh 45µM, G9a inh 25µM
Cc1ccc(NC(=O)c2sc3nc(CCl)[nH]c(=O)c3c2C)c(C)c1	G9a inh 35µM
N#Cc1ccc(C(=O)Nc2cc(S(=O)(=O)Nc3ccc(Cl)cc3)ccc2N2CCCCC2)cc1	Sfp PPTase inh 22µM, G9a inh 7.1µM, HP1b binding inh inconclusive, JMJD2A Tudor inconclusive
Cc1ccc(C(=O)OCC(=O)NCCNC(=O)COC(=O)c2ccc(C)o2)o1	G9a inh 56µM (no result: Sfp PPTase inh)
CCCCOc1ccc(CNC(=O)C2COc3ccc(OC)cc3C2)cc1 (stereo not drawn)	none (no result: Sfp PPTase inh, L3MBTL1 block)
COc1ccc(Cn2c(CCC(=O)Nc3cccc(Cl)c3)nc3cccnc32)cc1	none (no result: Sfp PPTase inh, L3MBTL1 block)
COc1cc(C(=O)ON=C2C=C(C)C(=O)C(C)=C2)cc(OC)c1OC	none
O=[N+]([O-])c1cccc(-c2cn3ccccc3n2)c1	none
CCCCn1c(N)c(N(CCC(C)C)C(=O)c2ccc3c(c2)OCCO3)c(=O)[nH]c1=O	none (no result: Sfp PPTase inh)
COc1ccc(-c2oc3cccnc3c2C#CCO)cc1	G9a inh 50.1µM
COc1ccc(/C=N/Nc2cc(N3CCCC3)nc(N3CCCC3)n2)cc1	Sfp PPTase inh 50µM, G9a inh 22µM, BAZ2B inh inconclusive, JMJD2A Tudor inconclusive (no result: L3MBTL1 block)
Cc1ccc(-c2nc(CS(=O)(=O)CC(=O)NC(C)CCc3ccccc3)c(C)o2)cc1 (stereo not drawn)	none (no result: Sfp PPTase inh, L3MBTL1 block)
Cc1nn(-c2ccccc2)c2c1C(c1ccc([N+](=O)[O-])cc1)C(C#N)=C(N)O2 (stereo not drawn)	G9a inh 50µM, BAZ2B inh inconclusive
Cc1ccc(S(=O)(=O)Nc2ccc(N3CCOCC3)cc2)cc1	G9a inh 79µM, BAZ2B inh 56µM (no result: L3MBTL1 block)
O=[N+]([O-])c1cccc(-n2cccc2/C=N/Nc2nc(N3CCCCC3)nc(N3CCCCC3)n2)c1	G9a inh 32µM, HP1b binding inh inconclusive, JMJD2A Tudor inconclusive (no result: BAZ2B inh, L3MBTL1 block)
Cn1c(=O)c(CCc2ccccc2)nc2cnc(N3CCOCC3)nc21	none (no result: BAZ2B inh, HP1b binding inh, L3MBTL1 block, JMJD2A Tudor)
O=C1C(=O)N(C2CCN(S(=O)(=O)c3ccccc3)CC2)CCN1Cc1ccccc1	none (no result: Sfp PPTase inh, L3MBTL1 block)
Oc1c(C(c2ccccc2F)N2CCN(Cc3ccccc3)CC2)sc2nc(-c3ccco3)nn12 (stereo not drawn)	BAZ2B inh inconclusive, JMJD2A Tudor inconclusive (no result: Sfp PPTase inh, L3MBTL1 block)
O=c1cc(-c2cccc(F)c2)[nH]c2ccccc12	G9a inh 32µM!

Source: PubChem BioAssay (National Center for Advancing Translational Sciences (NCATS))
